LGR2 inh: inhibitors of bursicon-induced Drosophila LGR2 receptor cAMP signaling; 0.35% of 380,000 active; HEK293 LGR2, CRE-luciferase, bursicon-stimulated, 4 h; inhibition, % at 9.99 µM; AID 720647;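 active means drop in luminescence signal, shown as inhibition above about 50% in the replicate tests, limit read from the data, passing the limit was not always enough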;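 further: agonist challenge used bursicon conditioned medium at about half maximal strength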
TROY signal inh: inhibitors of TROY-dependent NF-kB signaling | 0.98% of 360,000 active | AID 1347056 | Q293 LMP1-TROYcd NF-kB luciferase reporter, 4 h | inhibition, % at 10 µM;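 active means compounds whose plate-normalised and pattern-corrected inhibition of the luciferase reporter signal at the single screening dose is 50% or more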
TWEAK-Fn14 inh: inhibitors of TWEAK-Fn14 interaction signaling | TWEAK-stimulated Fn14 reporter cells, luciferase luminescence, 8 h | inhibition, % at 10 µM | 2% of 360,000 active | AID 1159606; in the data active means inhibition above about 50%
PAX8 inh HTS: inhibitors of PAX8 transcriptional activity in RMG-I cells; RMG-I TPO-luciferase reporter, SteadyGlo, 24 h; 1.2% of 360,000 active; inhibition, % at 12.6 µM;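 active means mean replicate inhibition at least 60% with every replicate also reaching 60%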;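 further: luciferase light reporting Pax8 driven TPO promoter activity; plate controls were median of neutral control wells for no effect and mitoxantrone controls for full effect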
EBV LMP1 NFkB: inhibitors of Epstein-Barr LMP1-induced NF-kappaB reporter | AID 504558 | LMP1-induced NF-kappaB luciferase reporter cells, luminescence | 0.69% of 350,000 active | inhibition, % at 12.5 µM; in the data active means inhibition above about 41%;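 further: 0% = neutral control wells and 100% = reference inhibitor control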
EWS-Fli block: inhibitors of EWS/Fli oncoprotein transcriptional activity; A673 NR0B1-luciferase reporter, viability-normalised; inhibition, % at 12.6 µM; 0.67% of 350,000 active;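 active means mean inhibition of at least 50% after viability correction, with every replicate also passing that limit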;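 further: firefly luciferase signal divided by Alamar Blue viability fluorescence both relative to DMSO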
Starred values were filed as active, the others as inactive; ? = inconclusive; nt = not tested or not shown. A selection: hits, their analogues and other compounds. The true share with any hit is near 3.1%.

SMILES	LGR2 inh	TROY signal inh	TWEAK-Fn14 inh	PAX8 inh HTS	EBV LMP1 NFkB	EWS-Fli block
O=C(O)c1cc(N/N=C/c2ccc3c(c2)OCCO3)ccc1Cl	71*	11	-13	30	45*	46
Cc1ccc(S(=O)(=O)Nc2ccc3c(c2)CC(=O)N([C@@H](C)CO)C[C@@H](C)[C@@H](CN(C)S(=O)(=O)c2ccc(F)cc2)O3)cc1	-1	nt	nt	6	nt	2
CCC[C@@H](CN[C@@H](CNC)[C@H](C)CC)NCC1CCC(C(C)(C)C)CC1 (stereo partly specified)	8	1	-47	93*	-18	56*
COc1ccc(NC(=O)Nc2ccc3c(c2)C(=O)N([C@@H](C)CO)C[C@@H](C)[C@@H](CN(C)Cc2ccc(C(F)(F)F)cc2)O3)cc1	19	nt	nt	105*	nt	3
CCCC(=O)NC(c1ccc(OC)cc1)c1ccc2cccnc2c1O (stereo unspecified)	25	5	14	77*	70*	26
O=S(=O)(Cc1cc(Cl)nc(-c2ccncc2)n1)c1ccccc1	35	51*	-16	24	5	32
O=C(CSc1nccc(=O)[nH]1)Nc1cccc2ccccc12	-5	-12	50*	6	-3	3
O=[N+]([O-])c1cc(C(F)(F)F)cc([N+](=O)[O-])c1NCCNC(=S)Nc1ccc(Cl)c(Cl)c1	29	58*	22	29	1	7
Cc1cc(OCC(=O)Nc2ccncc2)ccc1Br	nt	nt	88*	nt	7	nt
C[C@@H]1CCCCO[C@@H](CN(C)C(=O)Nc2ccc(C(F)(F)F)cc2)[C@H](C)CN([C@H](C)CO)C(=O)c2cc(NS(=O)(=O)c3ccc(Cl)cc3)ccc2O1	18	nt	nt	88*	nt	18
CCCn1cnc2cc(NCc3cccc(OC)c3)ccc21	-15	66*	73*	nt	6	-97
Cc1noc(C)c1NC(=O)Nc1ccc2c(c1)C(=O)N([C@H](C)CO)C[C@@H](C)[C@@H](CN(C)Cc1ccc(C(F)(F)F)cc1)OCCCC[C@H](C)O2	-2	nt	nt	31	nt	10
CC(C)(C)Nc1ncnc2sc(-c3ccccc3)cc12	0	50	71*	13	23	-6
Cc1ccc(-c2csc3ncnc(SCC(=O)O)c23)cc1	10	7	9	-2	1	-3
Cc1ccc(/C=N/Nc2nnc(Cl)c3ccccc23)cc1	-30	-58	-3	-120	-48	-11
CN1CCN(c2ccc(NC(=S)NC(=O)c3cccc4ccccc34)cc2)CC1	9	-20	-45	-14	-11	65*
CN1CCN(c2ccccc2NC(=O)c2ccc(-c3ccc(Cl)c(Cl)c3)o2)CC1	8	18	4	-3	-7	1
COc1ccc(CN(C)C[C@H]2OCCCC[C@H](C)Oc3ccc(NC(=O)c4ccncc4)cc3C(=O)N([C@@H](C)CO)C[C@H]2C)cc1	4	nt	nt	nt	nt	0
C[C@H](CO)N1C[C@H](C)[C@H](CN(C)S(=O)(=O)c2cccs2)Oc2c(NC(=O)C3CCOCC3)cccc2C1=O	-9	nt	nt	nt	nt	10
C=CCNc1nc(-c2cc3ccccc3o2)cs1	?	-36	-17	nt	2	nt
COc1ccc2c3c(n(C)c2c1)[C@@H](CO)N(C(=O)Cc1ccccc1)CC31CCN(C(C)=O)CC1	-18	nt	nt	nt	nt	-5
Cn1nnnc1Sc1ncnc2scc(-c3cccc(C(F)(F)F)c3)c12	88*	58*	90*	101*	21	12
COc1cc2cc(C(=O)N/N=C/c3ccccc3Cl)[nH]c2cc1OC	3	-28	52*	?	13	3
O=C1/C(=C/c2ccc(O)cc2)CCc2ccc([N+](=O)[O-])cc21	-8	-13	-50	-9	-7	10
O=c1[nH]c(=O)n(Cc2ccc(Oc3ccccc3)cc2)cc1Br	1	8	11	-6	5	25
SMILES	LGR2 inh	TROY signal inh	TWEAK-Fn14 inh	PAX8 inh HTS	EBV LMP1 NFkB	EWS-Fli block
CC(C)NC(=O)N(C)C[C@@H]1OCCCC[C@H](C)Oc2ccc(NC(=O)Nc3ccc(C(F)(F)F)cc3)cc2C(=O)N([C@@H](C)CO)C[C@@H]1C	4	nt	nt	69*	nt	4
O=C(Nc1ccccc1[N+](=O)[O-])c1cncc(Br)c1	11	8	104*	17	5	-4
COc1ccc(C(=O)c2ccc(Cl)cc2)c2ccccc12	nt	1	17	nt	-49	nt
CCCCCc1c2c(cc(O)c1C(=O)O)OC(=O)c1c(cc(OC)cc1C(=O)CCCC)O2	nt	62*	14	nt	-3	nt
COc1ccc(N2C(=O)C(=O)/C(=C(/O)c3ccc(C)cc3)C2c2cccnc2)cc1 (stereo unspecified)	16	-44	-6	12	44*	nt
C[C@@H]1CCCCO[C@@H](CN(C)C(=O)Nc2cccc3ccccc23)[C@@H](C)CN([C@@H](C)CO)C(=O)c2cc(NC(=O)NC3CCCCC3)ccc2O1	13	nt	nt	30	nt	12
C=CC(=O)Nc1cccc(N(C)c2ccnc(Nc3ccc(N4CCN(C)CC4)cc3)n2)c1	nt	46	-3	nt	44*	nt
COc1cc(OC)c(N(C)S(=O)(=O)c2cccc(C(=O)OCC(=O)c3c[nH]c4ccccc34)c2)cc1Cl	22	45	96*	nt	15	nt
O=C1C(=Cc2cn(-c3ccccc3)nc2-c2ccc(OCc3ccccc3F)cc2)SC(=S)N1CCS(=O)(=O)O	10	14	18	-7	nt	-11
O=C(NCC[C@H]1CC[C@@H](NS(=O)(=O)c2ccc(Cl)cc2)[C@@H](CO)O1)c1ccccc1F	6	nt	nt	9	nt	-5
CC(C)CC#Cc1cnc2c(c1)C(=O)N([C@H](C)CO)C[C@H](C)[C@H](CN(C)C(=O)c1cnccn1)O2	-15	nt	nt	nt	nt	-3
Cc1c(Cl)cccc1NC(=O)CC(Cc1ccccc1)C(=O)O (stereo unspecified)	0	3	11	11	44*	-22
COc1ccc(NC(=O)Nc2ccc3c(c2)C(=O)N([C@@H](C)CO)C[C@@H](C)[C@H](CN(C)S(=O)(=O)c2ccc(OC)cc2)O3)cc1	9	nt	nt	5	nt	8
COc1cc(C2c3cc4c(cc3OC(N3CCCCC3)C2C)OCO4)cc(OC)c1O (stereo unspecified)	-7	4	21	5	1	9
Cc1ccccc1C(=O)N1CCN(c2ccc(NC(=O)c3ccc4c(c3)OCCO4)cc2)CC1	?	46	73*	36	43*	12
c1ccc(CNc2nc(NCCOc3ccccc3)c3sccc3n2)cc1	-3	42	50	23	nt	31
CC1(C)CC2CC(C)(CN2S(=O)(=O)c2ccc(C(=O)Nc3ccc(S(=O)(=O)N4CCOCC4)cc3)cc2)C1 (stereo unspecified)	11	32	42	83*	-5	19
Cc1noc(C)c1S(=O)(=O)N(C)C[C@H]1OCc2ccccc2-c2c(n(C)c3ccccc23)C(=O)N([C@@H](C)CO)C[C@H]1C	2	nt	nt	26	nt	12
O=C(NCC1CCCO1)C(=Cc1cccc([N+](=O)[O-])c1)C(=O)NCC1CCCO1 (stereo unspecified)	-6	-8	17	98*	2	0
C[C@@H]1CN([C@H](C)CO)C(=O)c2cc(NC(=O)Nc3ccc(C(F)(F)F)cc3)ccc2O[C@@H](C)CCCCO[C@@H]1CN(C)C(=O)CCCN(C)C	7	nt	nt	4	nt	-4
CCOc1ccc(-c2ccc(/C=C3/C(=N)N4C=CSC4=NC3=O)o2)c([N+](=O)[O-])c1	23	10	26	29	2	4
CC(C)c1nnc(NC(=O)CCC(=O)NCc2ccccc2Cl)s1	7	24	-6	-4	0	nt
C[C@@H]1CN([C@H](C)CO)C(=O)c2cc(NS(=O)(=O)c3cccs3)ccc2O[C@H]1CN(C)Cc1ccc(C(=O)O)cc1	1	nt	nt	nt	nt	-12
O=C(/C=C/c1cn(-c2ccccc2)nc1-c1cccnc1)N1CCCC1	4	44	23	20	?	-13

Screening results: PubChem BioAssay, several laboratories
